Measured values taken from PubChem BioAssay AID493206 (National Center for Advancing Translational Sciences (NCATS), 2011).
Where “and” joins values, the source holds several entries; their conditions need not be identical. Equal entries are not always repeated. Inconclusive results are not listed. Calls of active or inactive are those of the source. The call rests on the fitted dose curve; in most records, active means well fitted inhibition curve with a large enough effect; inconclusive means small, poorly fitted or top-dose-only effect; inactive means flat fitted curve, though single readings scatter.

molecular target: Dual specificity tyrosine-phosphorylation-regulated kinase 1A (Homo sapiens) (UniProt Q13627); test: Assay for Inhibitors of Dual-Specificity Tyrosine-(Y)-Phosphorylation Regulated Kinase 1A (Kinase-Glo assay): round 2 SAR; conditions: recombinant DYRK1A, Kinase-Glo ATP depletion luminescence; series mostly up to 76.9 µM; activity, negative = inhibition: at the top concentration
Source text: NIH Molecular Libraries Probe Production Centers Network [MLPCN] NIH Chemical Genomics Center [NCGC] MLPCN Grant: 1R03MH084827-01 PI Name: Tom Misteli NCGC Assay Overview: The CMGC group of protein kinases which includes CDK-like kinases (Clk) and Dyks are essential kinases found in all eukaryotes. Clks have been implicated to play a role in the regulation of alternative splicing; while Dyrks, in particular over expression of Dyrk1A, has been linked to diseases as Down syndrome (DS; OMIM 190685) and Alzheimer disease (AD; OMIM 104300). Among the members of the CMGC group, the Clks and the Dyrks are very closely related therefore to determine validity and selectivity of an active compound observed in the CLK4 qHTS screen (AID:1770), a bioluminescent counter-screen against Dyrk1A was developed. In addition, potent and selective compounds against Dyrk1A were identified to further assess the role of this enzyme in DS and AD. Dyrk1A (Invitrogen, cat # PV3785) was assayed using ATP and DYRKtide (AnaSpec, cat# 62698) as substrates. Promega Kinase-Glo (cat# V6712) technology was used to detect the residual ATP following kinetic reaction. The Kinase-Glo Plus contains Ultra-Glo [5] luciferase and D-luciferin which generates a bioluminescence signal from the remaining ATP. No enzyme and harmine (Sigma, cat # 286044-1G), a compound shown to inhibit Dyrks were used as a positive control; while DMSO treatment was used as a negative control.
NCGC Assay Protocol Summary: Two uL/well of substrate solution (8uM Dyrktide, 2uM ATP, 25mM Tris-HCl pH 7.5, 10mM MgCl2 , 0.5mM EGTA, 5mM cystein, 0.01% Triton X-100 final concentration) was dispensed into 1536-well assay plates (Greiner, solid white, medium-binding plates) with Aurora Discovery BioRAPTR Flying Reagent Dispenser (FRD, Beckton-Dickenson). Compound solution (23 nL) was transferred to the assay plate using Kalypsys pin tool equipped with a 1536-pin tool. One uL/well enzyme solution (5nM Dyrk1A, 25mM Tris-HCl pH7.5, 10mM MgCl2, 0.5mM EGTA, 5mM cystein, 0.01% Triton X-100 final concentration) was then added using FRD yielding a total kinase reaction volume of 3uL/well. After 2 hours of room temperature incubation, 3uL Kinase-Glo detection reagent was added for a final assay volume of 6uL/well. The plates were spun for 30 seconds (1000 rpm) and incubated at ambient temperature for 2 minutes followed by a luminescence read using Perkin Elmer ViewLux plate reader at 3 seconds exposure time and 2x binning.

Potency, active:
CN(CC(=O)O)c1ncnc2ccc(-c3ccc4c(c3)OCO4)cc12 8.23 µM
Cc1ccc(CNc2ncnc3ccc(-c4ccc([C@@H](C)O)o4)cc23)o1 26 µM and 16.4 µM and 23.2 µM
Fc1cccc(CNc2ncnc3ccc(-c4ccccc4Cl)cc23)c1 16.4 µM
c1cncc(-c2ccc3ncnc(NCc4cccs4)c3c2)c1 23.2 µM
c1cncc(CNc2ncnc3ccc(-c4ccc5c(c4)OCCO5)cc23)c1 1.16 µM
O=C(O)c1ccc(-c2ccc3ncnc(N4CCOCC4)c3c2)o1 26 µM
Cc1nc(C(C)N(C)c2ncnc3ccc(-c4ccc5c(c4)OCO5)cc23)cs1 (centres undefined) 29.2 µM
CC(O)c1ccc(-c2ccc3ncnc(NCCc4cnc[nH]4)c3c2)o1 (centres undefined) 23.2 µM
Cc1csc(CNc2ncnc3cc(-c4ccc5c(c4)OCO5)ccc23)n1 29.2 µM
Cc1cccc(-c2ccc3ncnc(NCc4cccc(F)c4)c3c2)c1 13 µM
OCc1ccc(-c2ccc3ncnc(N4CCOCC4)c3c2)o1 16.4 µM
Fc1cccc(CNc2ncnc3ccc(-c4ccoc4)cc23)c1 0.823 µM
CC(Nc1ncnc2ccc(-c3ccc4c(c3)OCO4)cc12)c1ccco1 (centres undefined) 0.582 µM
Fc1cccc(CNc2ncnc3ccc(-c4ccc5c(c4)OCO5)cc23)c1 0.463 µM
CN(CC1CCCO1)c1ncnc2ccc(-c3ccc4c(c3)OCO4)cc12 (centres undefined) 0.26 µM
Cc1nc(CCNc2ncnc3ccc(-c4ccc5c(c4)OCO5)cc23)cs1 0.26 µM
Cc1ccc(CNc2ncnc3cc(-c4ccc5c(c4)OCO5)ccc23)o1 23.2 µM
c1csc(CNc2ncnc3ccc(-c4ccc5c(c4)OCO5)cc23)c1 0.184 µM
c1csc(CNc2ncnc3ccc(-c4ccc5c(c4)OCO5)cc23)n1 0.184 µM
C[C@@H](O)c1ccc(-c2ccc3ncnc(NCc4cccs4)c3c2)o1 23.2 µM
Cc1csc(CNc2ncnc3ccc(-c4ccc5c(c4)OCO5)cc23)n1 0.207 µM
CC(O)c1ccc(-c2ccc3ncnc(N4CCOCC4)c3c2)o1 (centres undefined) 23.2 µM
COc1cccc(-c2ccc3ncnc(NCc4cc(C)cs4)c3c2)c1 5.82 µM
c1nc(N2CCNCC2)c2cc(-c3ccc4c(c3)OCO4)ccc2n1 5.19 µM
COc1cccc(-c2ccc3ncnc(NCc4ccc5c(c4)OCO5)c3c2)c1 9.23 µM
Clc1ccccc1-c1ccc2ncnc(NCc3cccs3)c2c1 6.54 µM
COc1cccc(Nc2ncc3ncc(=O)n(C)c3n2)c1 11.6 µM
CCNC(=O)c1ccc(-c2ccc3ncnc(NCCc4cnc[nH]4)c3c2)o1 11.6 µM
Cc1csc(CNc2ncnc3ccc(-c4ccc(C(C)O)o4)cc23)n1 (centres undefined) 26 µM
Cc1csc(CNc2ncnc3ccc(-c4ccoc4)cc23)c1 3.68 µM
CCCNc1ncnc2ccc(-c3ccc4c(c3)OCO4)cc12 0.184 µM
c1nc(NCc2ccc3c(c2)OCO3)c2cc(-c3ccc4c(c3)OCCO4)ccc2n1 4.12 µM
Cc1ccsc1CN(C)c1ncnc2ccc(-c3ccc([C@@H](C)O)o3)cc12 3.68 µM and 1.46 µM and 1.04 µM
COc1cccc(-c2ccc3ncnc(NCc4cccc(C)c4)c3c2)c1 8.23 µM
Fc1cccc(CNc2ncnc3ccc(-c4cccnc4)cc23)c1 26 µM
CCNC(=O)c1ccc(-c2ccc3ncnc(NCc4ccc(C)o4)c3c2)o1 9.23 µM

activity, negative = inhibition, inactive:
COc1cccc(Nc2ncc3nc(-c4cn(C)c5ccccc45)c(=O)n(CCC#N)c3n2)c1 -13.8%
CS(=O)(=O)CCNCc1ccc(-c2ccc3ncnc(Nc4ccc(OCc5cccc(F)c5)c(Cl)c4)c3c2)o1 -4.73%
CN1CCN(c2ncc3nc(-c4cn(C)c5ccccc45)c(=O)n(Cc4cccs4)c3n2)CC1 -6.07%
